Data published in PubChem BioAssay (NCATS).
Inconclusive results are not listed. Calls of active or inactive are those of the source. Calls follow the shape of the dose curve; as a rule, active = well fitted cell-killing curve with a large enough effect; inconclusive = small, poorly fitted or top-dose-only effect, or effect the other way; inactive = flat fitted curve, though single readings scatter.

What was measured:
Assay in all cases: Primary qHTS to identify gynecologic anti-cancer compounds using libraries of approved drugs and bioactive compounds (AID 1345084); also: nearly all actives have a fitted effect of over 55% in size
Settings in all cases: Gynecologic cancer cell panel viability, ATPlite luminescence, 48 h; series mostly up to 57.5 µM
PA-1 = test system: PA-1
In short: (§1)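 Cells, 1,000 per well, plated 16 h, then exposed 48 h at 37 C to compounds. Viability by ATPlite luminescence after 15 min at room temperature.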

SKOV3 = test system: SKOV3
In short: as §1

Tov-21-G = test system: Tov-21-G
In short: as §1

Tov112D = test system: Tov112D
In short: as §1
% is scaled to controls: 0 for no effect and ±100 for the full control effect.

CCC(C)/C=C(C)/C=C/C(=O)C1CCC(O)C(C)(O)C1=O (stereo not drawn)
inactive: Potency (PA-1) | Potency (SKOV3) | Potency (Tov-21-G) | Potency (Tov112D)

C=CCc1cc(OC)c(OC(C)C(O)c2ccc(O)c(OC)c2)c(OC)c1 (stereo not drawn)
inactive: Potency (PA-1) | Potency (SKOV3) | Potency (Tov-21-G) | Potency (Tov112D)

O=C(N[C@@H]1CC[C@@H](c2cccc(F)c2F)CN(CC(F)(F)F)C1=O)N1CCC(n2c(=O)[nH]c3ncccc32)CC1
inactive: Potency (PA-1) | Potency (SKOV3) | Potency (Tov-21-G) | Potency (Tov112D)

COC(=O)[C@H](Cc1cccc(C(=N)N)c1)[C@@H](C)NC(=O)c1ccc(-c2cc[n+]([O-])cc2)cc1
inactive: Potency (PA-1) | Potency (SKOV3) | Potency (Tov-21-G) | Potency (Tov112D)

O=C(O)c1cccc(C(=O)CCC2OC(n3cnc4c(=O)[nH]cnc43)C(O)C2O)c1 (stereo not drawn)
inactive: Potency (PA-1) | Potency (SKOV3) | Potency (Tov-21-G) | Potency (Tov112D)

COc1cccc(OC)c1-c1ccc(C[C@H](NC(=O)c2c(Cl)cccc2Cl)C(=O)O)cc1
inactive: Potency (PA-1) | Potency (SKOV3) | Potency (Tov-21-G) | Potency (Tov112D)

C=C1CC[C@@H]2[C@@](C)(CO[C@@H]3O[C@H](CO)[C@@H](O)[C@H](O)[C@H]3O)[C@H](O)CC[C@@]2(C)[C@@H]1CC/C(C)=C/CO[C@@H]1O[C@H](CO)[C@@H](O)[C@H](O)[C@H]1O
inactive: Potency (PA-1) | Potency (SKOV3) | Potency (Tov-21-G) | Potency (Tov112D)

CC(C)=CCC[C@](C)(O[C@@H]1O[C@H](CO[C@@H]2O[C@@H](CO)[C@H](O)[C@H]2O[C@@H]2OC[C@@H](O)[C@H](O)[C@H]2O)[C@@H](O)[C@H](O)[C@H]1O)[C@H]1CC[C@]2(C)[C@@H]1[C@H](O)CC1[C@@]3(C)CC[C@H](O[C@@H]4O[C@H](CO)[C@@H](O)[C@H](O)[C@H]4O[C@@H]4O[C@H](CO)[C@@H](O)[C@H](O)[C@H]4O)C(C)(C)C3CC[C@]12C (stereo partly drawn)
inactive: activity change, negative = cytotoxicity (PA-1) 11.1% [at 6.55 µM] | activity change, negative = cytotoxicity (SKOV3) 24.5% [at 6.55 µM] | activity change, negative = cytotoxicity (Tov-21-G) 0.809% [at 6.55 µM] | activity change, negative = cytotoxicity (Tov112D) 0.454% [at 6.55 µM]

C=C1CCC2C(C)(C)CC(O)CC2(C)C1CCC(C)CC(=O)O (stereo not drawn)
inactive: Potency (PA-1) | Potency (SKOV3) | Potency (Tov-21-G) | Potency (Tov112D)

CC(C)(C)NS(=O)(=O)c1ccc(-c2ccc3[nH]nc(N)c3c2)cc1
inactive: Potency (PA-1) | Potency (SKOV3) | Potency (Tov-21-G) | Potency (Tov112D)

COC(=O)C1=CO[C@@H](O[C@@H]2O[C@H](CO)[C@@H](O)[C@H](O)[C@H]2O)/C(=C\CO)[C@@H]1CC(=O)OCCc1ccc(O)cc1
inactive: Potency (PA-1) | Potency (SKOV3) | Potency (Tov-21-G) | Potency (Tov112D)

CC(C)C1C(OC(=O)/C=C/c2ccccc2)CC2(C)OC2CCC2(C)OC2C1O (stereo not drawn)
inactive: Potency (PA-1) | Potency (SKOV3) | Potency (Tov-21-G) | Potency (Tov112D)

CC(C)=CCC[C@](C)(O[C@@H]1O[C@H](CO[C@@H]2OC[C@H](O)[C@H](O)[C@H]2O)[C@@H](O)[C@H](O)[C@H]1O)[C@H]1CC[C@]2(C)[C@@H]1[C@H](O)C[C@@H]1[C@@]3(C)CC[C@H](O[C@@H]4O[C@H](CO)[C@@H](O)[C@H](O)[C@H]4O[C@@H]4O[C@H](CO)[C@@H](O)[C@H](O)[C@H]4O)C(C)(C)[C@@H]3CC[C@]12C
inactive: Potency (PA-1) | Potency (SKOV3) | Potency (Tov-21-G) | Potency (Tov112D)

C[C@@H]1CC[C@]2(C(=O)O[C@@H]3O[C@H](CO[C@@H]4O[C@H](CO)[C@@H](O[C@@H]5O[C@@H](C)[C@H](O)[C@@H](O)[C@H]5O)[C@H](O)[C@H]4O)[C@@H](O)[C@H](O)[C@H]3O)CC[C@]3(C)C(=CCC4[C@@]5(C)C[C@@H](O)[C@H](O)[C@@](C)(CO)C5CC[C@]43C)C2[C@H]1C (stereo partly drawn)
inactive: activity change, negative = cytotoxicity (PA-1) 6.43% [at 11.6 µM] | activity change, negative = cytotoxicity (SKOV3) 21.1% [at 11.6 µM] | activity change, negative = cytotoxicity (Tov-21-G) 3.06% [at 11.6 µM] | activity change, negative = cytotoxicity (Tov112D) 3.29% [at 11.6 µM]

COC(=O)C1=CO[C@@H](O[C@@H]2O[C@H](CO)[C@@H](O)[C@H](O)[C@H]2O)[C@@H]2[C@@H](C)[C@@H](OC(=O)/C=C/c3ccccc3)[C@@H](O)[C@H]12
inactive: Potency (PA-1) | Potency (SKOV3) | Potency (Tov-21-G) | Potency (Tov112D)

Cc1cn(C[C@H](N)C(=O)O)c(=O)n(Cc2ccsc2C(=O)O)c1=O
inactive: Potency (PA-1) | Potency (SKOV3) | Potency (Tov-21-G) | Potency (Tov112D)

CC1(C)CCC2(C(=O)O)C(O)CC3(C)C(=CCC4C5(C)CCC(OC6OC(CO)C(O)C(O)C6OC6OC(CO)C(O)C(O)C6OC6OCC(O)(CO)C6O)C(C)(C)C5CCC43C)C2C1 (stereo not drawn)
inactive: activity change, negative = cytotoxicity (PA-1) -4.82% [at 11.6 µM] | activity change, negative = cytotoxicity (SKOV3) 9.15% [at 11.6 µM] | activity change, negative = cytotoxicity (Tov-21-G) -4.95% [at 11.6 µM] | activity change, negative = cytotoxicity (Tov112D) 1.07% [at 11.6 µM]
